The test system of experiment [1] is Human papillomavirus type 1a protein E7 (residues 44-93). Nature of the experiment: HPV1a E7 fragment binders on microarrays, primary screen, biochemical, small-molecule microarray, residues 44-93, 635 nm fluorescence (AID 1108).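 Further: E7 fragment applied at 1 µg/mL in TBST for 1 h at 4 C; score combines spot fluorescence with its signal to noise ratio.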 The following applies: small-molecule microarray binding, fluorescence 635 nm; higher = more signal.
Experiment [2] in a line: modulators of HCV replicon luciferase signal, primary screen, HCV replication inhibitor project, Huh7 cells, luciferase reporter (AID 1109).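 Further: huh7 hepatoma cells harbouring a luciferase neomycin HCV replicon reporter; luciferase luminescence as measure of HCV replicon replication; test concentration not given here.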 The settings on record: 48 h, higher = more signal. Background: In antiviral work, replicon cells carry a viral genome segment that copies itself.
In experiment [3] the target is Left-right determination factor 2 (Homo sapiens) (UniProt O00292). Nature of the experiment: LEFTY2 binders on small-molecule microarrays, primary screen, biochemical, small-molecule microarray, 635 nm fluorescence scan (AID 1110). The settings on record: LEFTY2 binding, higher = more signal.
Sequence of Left-right determination factor 2 (Homo sapiens) (O00292 whole entry, looked up): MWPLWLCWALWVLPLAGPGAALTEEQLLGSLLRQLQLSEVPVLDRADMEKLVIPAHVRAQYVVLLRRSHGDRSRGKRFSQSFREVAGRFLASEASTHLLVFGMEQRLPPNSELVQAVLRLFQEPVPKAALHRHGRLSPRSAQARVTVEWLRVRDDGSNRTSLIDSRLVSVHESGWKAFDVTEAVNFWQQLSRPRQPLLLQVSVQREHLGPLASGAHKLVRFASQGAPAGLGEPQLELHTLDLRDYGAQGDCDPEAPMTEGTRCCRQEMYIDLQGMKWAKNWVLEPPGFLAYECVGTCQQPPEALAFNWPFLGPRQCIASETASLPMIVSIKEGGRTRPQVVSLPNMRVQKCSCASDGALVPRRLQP
Experiment [4] addresses Calmodulin-1 (Homo sapiens) (UniProt P0DP23). Nature of the experiment: CALM1 binders on microarrays, EGTA buffer, profiling panel, biochemical, small-molecule microarray, Cy5-labelled CALM1 (AID 1111).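 Further: labelled calmodulin applied in Tris saline Tween buffer holding calcium plus EGTA and DTT.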 The settings on record: Cy5-CALM1 binding fluorescence, higher = more signal.
Experiment [5] has the same target. Briefly: calcium-bound CALM1 binders on microarrays, profiling panel, artefact control for SMM control-protein annotation, biochemical, small-molecule microarray, Cy5-labelled CALM1, plus calcium (AID 1112).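 Further: score merges spot fluorescence with signal to noise from triplicate slides.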 The settings on record: Cy5-CALM1 binding fluorescence, higher = more signal.
A short description of experiment [6]: small-molecule microarray binders of probe aWnt5a, primary screen, biochemical, biotinylated probe, 635/667 nm fluorescence (AID 1113).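 Further: score merges 667 nm fluorescence intensity with signal-to-noise per printed feature.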 The settings on record: higher = more signal.
Experiment [7] can be described thus: small-molecule microarray binders of probe aShh, primary screen, biochemical, biotinylated probe, 635/667 nm fluorescence (AID 1114).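 Further: probe is biotin-labelled aShh protein from a stem cell growth factor screen; measures binding of labelled protein to compounds printed on the slide; score merges feature fluorescence at 667 nm with signal-to-noise.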 The following applies: higher = more signal.
Experiment [8] is described as follows: small-molecule microarray binders of probe aNog, primary screen, biochemical, biotinylated probe, 635/667 nm fluorescence (AID 1115).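 Further: probe is biotinylated aNog protein used at 0.15 µg/mL for 1 h at 4 C; z-score combines 667 nm fluorescence of each spot with its signal to noise.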 The following applies: higher = more signal.
The target of experiment [9] is Torsin-1A-interacting protein 1 (Homo sapiens) (UniProt Q5JTV8). Briefly: LAP1 binders from COS7 cell lysate, primary screen, small-molecule microarray, 635/667 nm fluorescence (AID 1116). The following applies: COS7-hLAP1 lysate binding, 635 nm fluorescence, higher = more signal.
Sequence of Torsin-1A-interacting protein 1 (Homo sapiens) (Q5JTV8 whole entry, looked up): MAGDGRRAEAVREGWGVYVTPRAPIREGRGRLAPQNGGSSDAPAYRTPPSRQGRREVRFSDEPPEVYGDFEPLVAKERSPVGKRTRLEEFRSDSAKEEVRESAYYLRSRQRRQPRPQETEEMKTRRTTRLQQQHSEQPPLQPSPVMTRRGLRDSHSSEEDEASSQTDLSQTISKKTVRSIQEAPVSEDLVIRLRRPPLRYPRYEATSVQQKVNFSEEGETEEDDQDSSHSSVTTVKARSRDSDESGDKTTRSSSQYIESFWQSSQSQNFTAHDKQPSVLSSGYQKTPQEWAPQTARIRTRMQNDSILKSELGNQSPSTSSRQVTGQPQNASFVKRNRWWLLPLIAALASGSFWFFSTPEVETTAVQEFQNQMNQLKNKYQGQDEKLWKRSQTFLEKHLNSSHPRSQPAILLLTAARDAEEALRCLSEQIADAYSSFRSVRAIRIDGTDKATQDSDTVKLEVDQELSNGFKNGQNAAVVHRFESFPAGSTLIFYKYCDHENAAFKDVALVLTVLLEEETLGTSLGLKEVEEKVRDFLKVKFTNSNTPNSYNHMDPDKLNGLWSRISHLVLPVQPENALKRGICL
Experiment [10] has as its target Alpha-bungarotoxin (Bungarus multicinctus) (UniProt P60615). Nature of the experiment: alpha-bungarotoxin binders on microarray, profiling panel, artefact control for SMM control protein annotation, biochemical, small-molecule microarray, Alexa647 label, 635/667 nm fluorescence (AID 1117). The settings on record: alpha-BTX-A647 binding fluorescence, higher = more signal.

The target in a further experiment is Albumin (Bos taurus) (UniProt P02769). Briefly: bovine serum albumin binders on microarray, profiling panel, artefact control for SMM control protein annotation, biochemical, small-molecule microarray, Alexa647 label, 635/667 nm fluorescence (AID 1118).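 Further: score merges 667 nm emission intensity and signal-to-noise per printed compound spot.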 The settings on record: BSA-A647 binding, fluorescence 635 nm, higher = more signal.
Sequence of Albumin (Bos taurus) (P02769 whole entry, looked up): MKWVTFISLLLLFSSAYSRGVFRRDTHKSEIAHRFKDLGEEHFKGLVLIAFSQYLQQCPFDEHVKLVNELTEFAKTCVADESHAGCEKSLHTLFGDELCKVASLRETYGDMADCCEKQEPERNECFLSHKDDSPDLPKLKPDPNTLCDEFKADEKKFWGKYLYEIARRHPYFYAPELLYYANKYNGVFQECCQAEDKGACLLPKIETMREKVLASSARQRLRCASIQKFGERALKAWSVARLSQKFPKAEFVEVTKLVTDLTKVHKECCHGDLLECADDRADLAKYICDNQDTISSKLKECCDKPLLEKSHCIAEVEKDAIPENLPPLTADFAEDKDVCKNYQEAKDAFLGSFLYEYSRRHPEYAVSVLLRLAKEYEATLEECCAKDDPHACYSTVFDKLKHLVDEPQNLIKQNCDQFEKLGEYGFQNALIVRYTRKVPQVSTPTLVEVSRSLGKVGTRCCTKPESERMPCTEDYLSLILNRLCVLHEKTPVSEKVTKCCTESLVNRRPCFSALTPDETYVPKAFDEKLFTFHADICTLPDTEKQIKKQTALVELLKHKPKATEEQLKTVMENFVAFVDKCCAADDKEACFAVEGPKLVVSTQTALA
The nature of experiment [11]: small-molecule microarray binders of probe aXIP, primary screen, biochemical, NeuroSMM set, 635/667 nm fluorescence (AID 1119).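 Further: probe is the protein aXip251-270 applied at 1 µg/mL to compound-printed slides; binding of probe to printed compounds measured as 667 nm fluorescence plus signal to noise.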 The following applies: higher = more signal, called active from +8 up or from −8 down.
Experiment [12] is described as follows: small-molecule binders of probe aNOTCH3, primary screen, biochemical, small-molecule microarray, 635/667 nm fluorescence (AID 1120).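 Further: probe is a biotin-tagged antibody raised against NOTCH3 rather than NOTCH3 protein; score merges spot fluorescence near 667 nm with spot signal to noise.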 The following applies: higher = more signal.
The nature of experiment [13]: small-molecule binders of probe aNOTCH2, primary screen, biochemical, small-molecule microarray, 635/667 nm fluorescence (AID 1121).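 Further: score merges feature fluorescence read at 667 nm with its signal to noise.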 The following applies: higher = more signal.
Experiment [14] has as its target Carbonic anhydrase 2 (Homo sapiens) (UniProt P00918). Briefly: CAII small-molecule binders, profiling panel, biochemical, small-molecule microarray, Alexa647-labelled CAII (AID 1122). The settings on record: CAII-A647 binding fluorescence, higher = more signal.
A short description of experiment [15]: COS7 lysate on small-molecule microarray, probe aHis, 635 nm (AID 1123).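 Further: z-score combines 667nm fluorescence intensity with signal-to-noise per printed compound spot.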 The following applies: COS7 cell lysate, fluorescence, higher = more signal.
Experiment [16] can be described thus: compound binding in COS7 lysate, probe aLAP1, primary screen, cell lysate, small-molecule microarray (AID 1124).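 Further: lysate comes from COS7 cells expressing LAP1 and is applied at 0.3 µg/mL; score merges spot fluorescence near 667 nm with signal-to-noise over triplicate slides.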 The settings on record: probe aLAP1, fluorescence, higher = more signal.
A further experiment has as its system Sam68 (KHDRBS1). Briefly: Sam68 small-molecule binders, primary screen, biochemical, small-molecule microarray, 635 nm fluorescence (AID 1125).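 Further: score merges 667 nm channel intensity with signal to noise over triplicate slides.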 The settings on record: small-molecule microarray binding, higher = more signal.
The test system of experiment [17] is Chordin-like protein 2 (CHRDL2). Briefly: CHRDL2 small-molecule binders, primary screen, biochemical, small-molecule microarray, 635 nm fluorescence (AID 1126).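 Further: printed compound slides probed with Chrdl2 protein at 4 µg/mL for 1 h at 4 C; score merges 667 nm emission intensity with signal to noise over three replicate slides.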 The following applies: small-molecule microarray binding, fluorescence 635 nm; higher = more signal.
Experiment [18] concerns the target Concanavalin-A (Canavalia ensiformis) (UniProt P02866). Briefly: ConA small-molecule binders, primary screen, artefact control for SMM control protein annotation, biochemical, small-molecule microarray, Alexa647 label, 635 nm (AID 1127).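 Further: z combines 667 nm emission intensity with signal-to-noise across three replicate slides.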 The following applies: ConA-A647 binding fluorescence, higher = more signal.

Calls of active or inactive are those of the source.

Sequence of Alpha-bungarotoxin (Bungarus multicinctus) (P60615 whole entry, looked up): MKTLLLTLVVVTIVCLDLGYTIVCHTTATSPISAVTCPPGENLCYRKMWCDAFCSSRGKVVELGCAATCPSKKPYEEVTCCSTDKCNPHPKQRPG
Sequence of Concanavalin-A (Canavalia ensiformis) (P02866 whole entry, looked up): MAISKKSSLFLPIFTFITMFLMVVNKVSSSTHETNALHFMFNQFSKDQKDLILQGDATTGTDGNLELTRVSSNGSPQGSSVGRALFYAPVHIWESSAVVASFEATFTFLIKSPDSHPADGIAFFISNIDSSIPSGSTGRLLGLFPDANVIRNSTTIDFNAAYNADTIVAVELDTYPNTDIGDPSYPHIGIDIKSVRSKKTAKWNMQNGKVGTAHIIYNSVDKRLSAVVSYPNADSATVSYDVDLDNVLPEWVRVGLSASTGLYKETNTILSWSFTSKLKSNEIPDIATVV

For the compound `[N-]=[N+]=NCc1ccccc1[C@H]1OC(c2ccc(OCCCO)cc2)=N[C@@]1(Cc1ccccc1N=[N+]=[N-])C(=O)NCCN1CCOCC1`, the composite z-score in experiment [1] amounted to 1.05; in [3], 0.528; in experiment [4], 1.19; in [5], 0.305; in experiment [6] it was 0.16; in experiment [7], 0.432. Further, the composite z-score was found to be 2.06 in experiment [8]; 1.79 in experiment [9]; 1.45 in experiment [10]; 0.701 with Albumin (Bos taurus); 0.416 in [12]; 0.105 in experiment [13]. For the same compound, the composite z-score is 0.751 in [14]; 2.32 in [15]; -0.0777 in experiment [16]; 1.29 in the experiment on Sam68 (KHDRBS1); 0.263 in [17]; 1.14 in [18]. The z-score in experiment [2] is -2.34. For the same compound, the composite Z-score in experiment [11] was -0.514 (inactive).
Take `NC(=O)NCC#Cc1ccc2c(c1)[C@]1(C(=O)N2)[C@H](c2ccc(O)cc2)N2[C@H](c3ccccc3)[C@H](c3ccccc3)OC(=O)[C@H]2[C@@H]1C(N)=O`: the composite z-score in [1] was -0.366; in experiment [3], -0.749; in [4], -0.571; in [5], 0.261; in experiment [6], -0.185; in [7] it was 0.0469. Further, the composite z-score in experiment [8] is 0.218; in [9] it was -0.757; in experiment [10] it was 0.387; in the experiment with Albumin (Bos taurus), -0.624; in experiment [12], -0.279; in [13], 0.104. The composite z-score was 0.263 in experiment [14]; 0.409 in experiment [15]; -0.0995 in [16]; -0.144 in the experiment on Sam68 (KHDRBS1); -0.162 in experiment [17]; -0.608 in experiment [18]. Also, the z-score in experiment [2] worked out at 0.114. The composite Z-score in experiment [11] was 0.251 (inactive).
As to `C=C(COC)C(=O)CC[C@H](OC(=O)c1ccccc1-c1ccccc1C(=O)O)c1ccc(OCCO)cc1`, the composite z-score is 0.701 in experiment [1]; 0.419 in experiment [3]; 0.0421 in experiment [4]; -0.774 in experiment [5]; -0.148 in experiment [6]; 0.351 in experiment [7]. In addition, the composite z-score in experiment [8] was 0.229; in experiment [9], 3.05; in [10], 1.16; with Albumin (Bos taurus) it was 0.369; in experiment [12], 0.0628; in experiment [13] it was -0.117. In addition, the composite z-score stood at 0.425 in experiment [14]; 0.276 in experiment [15]; 1.12 in experiment [16]; 1.09 in the experiment on Sam68 (KHDRBS1); 0.498 in experiment [17]; 0.527 in [18]. The z-score in experiment [2] was -1.06. For the same compound, the composite Z-score in experiment [11] is 0.161 (inactive).
As to `O=C1N(Cc2ccccc2)c2ccccc2[C@H]2OC(c3ccc(OCCCO)cc3)=N[C@@]12CCS(=O)(=O)c1ccccc1`, the composite z-score in [1] is 1.46; in experiment [3], 0.479; in [4], 1.76; in experiment [5], -0.465; in [6], 0.0317; in experiment [7] it was 0.435. The composite z-score is 0.347 in experiment [8]; 0.557 in experiment [9]; 0.977 in experiment [10]; 0.273 in the experiment with Albumin (Bos taurus); 0.0538 in experiment [12]; -0.112 in [13]. Further, the composite z-score in [14] was found to be 0.692; in experiment [15] it was 2.83; in experiment [16], 0.948; with Sam68 (KHDRBS1), 1.29; in experiment [17] it was 0.376; in [18], 0.54. The z-score in [2] was -2.22. Also, the composite Z-score in [11] is -0.313 (inactive).
Turning to `O=C1N(CCS(=O)(=O)c2ccccc2)c2ccccc2[C@H]2OC(c3ccc(OCCCO)cc3)=N[C@@]12CCS(=O)(=O)c1ccccc1`, the composite z-score in experiment [1] stood at 1.13; in [3], 0.98; in [4], 0.589; in experiment [5] it was 0.362; in [6], 0.385; in experiment [7], 0.359. For the same compound, the composite z-score in experiment [8] is 1.29; in experiment [9] it was 0.475; in experiment [10], 0.96; with Albumin (Bos taurus), -1.18; in experiment [12], 0.674; in experiment [13], 0.445. Further, the composite z-score was found to be 0.352 in experiment [14]; 2.82 in [15]; 0.226 in experiment [16]; 1.29 in the experiment with Sam68 (KHDRBS1); 1.07 in [17]; 1.16 in experiment [18]. The z-score in [2] was 0.208. For the same compound, in experiment [11], the composite Z-score was 1.11 (inactive).

(Values after PubChem BioAssay.)
